Measured values from PubChem BioAssay AID488969 (Vanderbilt High Throughput Screening Facility, 2010).
Over roughly 110,000 compounds, “z-score” has its median near -0.1; the highest 2% begin near 2. Only a selection was taken, and the highest values are over-represented in it overall. Activity calls are given as the source filed them.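 The calls were made as follows: active = z-score in the third read window above 3 or below -3; inactive = the rest.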

The compounds below were run against Metabotropic glutamate receptor 8 (Rattus norvegicus) (UniProt P70579) (assay: rat mGluR8 modulators via GIRK flux, primary screen, cell-based, thallium flux, HTS (AID 488969)). Conditions: HEK293 rat mGluR8, GIRK (G protein-gated inwardly rectifying potassium channel) thallium flux, FluoZin2; at 10 µM; stronger effect = higher value; submaximal glutamate (EC20) added with thallium.
Metabotropic glutamate receptor 8 (Rattus norvegicus), sequence (P70579 whole entry, looked up): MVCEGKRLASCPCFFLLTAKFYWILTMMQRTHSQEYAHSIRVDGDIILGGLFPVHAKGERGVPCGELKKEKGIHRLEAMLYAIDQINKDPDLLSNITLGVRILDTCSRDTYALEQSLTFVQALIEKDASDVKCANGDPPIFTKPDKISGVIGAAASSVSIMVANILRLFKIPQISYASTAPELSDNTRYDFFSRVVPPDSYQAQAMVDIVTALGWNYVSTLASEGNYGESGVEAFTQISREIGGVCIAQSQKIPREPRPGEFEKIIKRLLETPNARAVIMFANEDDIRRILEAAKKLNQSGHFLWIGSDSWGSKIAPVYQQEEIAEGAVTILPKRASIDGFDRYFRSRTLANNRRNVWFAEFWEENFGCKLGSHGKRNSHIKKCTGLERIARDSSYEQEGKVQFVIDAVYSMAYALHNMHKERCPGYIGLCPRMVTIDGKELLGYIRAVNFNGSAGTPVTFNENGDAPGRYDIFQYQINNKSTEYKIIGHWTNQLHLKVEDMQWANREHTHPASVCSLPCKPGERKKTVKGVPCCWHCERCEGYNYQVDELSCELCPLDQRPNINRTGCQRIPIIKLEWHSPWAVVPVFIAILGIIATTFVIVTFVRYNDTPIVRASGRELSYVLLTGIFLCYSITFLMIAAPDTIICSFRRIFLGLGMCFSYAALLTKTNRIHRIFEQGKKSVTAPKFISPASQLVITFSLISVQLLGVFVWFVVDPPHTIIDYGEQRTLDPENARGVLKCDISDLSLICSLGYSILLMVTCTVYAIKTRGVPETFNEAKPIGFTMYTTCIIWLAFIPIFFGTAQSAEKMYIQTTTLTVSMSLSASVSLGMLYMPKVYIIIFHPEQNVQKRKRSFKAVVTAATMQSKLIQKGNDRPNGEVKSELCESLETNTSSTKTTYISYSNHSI

Structure (SMILES)	z-score
CCOc1cc(C(=O)OCC(=O)c2c(C)[nH]c3ccccc23)ccc1OCC(=O)N1CCOCC1	-0.335
CN1CCN(Cc2nc3c(c(=O)[nH]c(=O)n3C)n2CCc2ccccc2)CC1	-0.00916
CCOC(=O)C1CCCN(Cc2nc(N)nc(Nc3ccc(Cl)cc3)n2)C1 (configuration not stated)	-0.508
CCOCCCNC(=O)c1ccc(CS(=O)(=O)Cc2cccc(C)c2)o1	0.789
CCc1nnc(NC(=O)CSc2nnc(-c3ccncc3)n2C)s1	-1.78
O=C(CN1C2=NCCCN2c2ccccc21)c1ccc(Cl)cc1Cl	0.287
Cc1ccccc1C(=O)NC(=S)NCC(=O)c1ccccc1	-0.0957
O=C(O)[C@H]1CCCC[C@H]1C(=O)NCCc1ccccc1	0.402
Cc1nnc(NC(=O)c2ccc(S(=O)(=O)N3CCCCCC3)cc2)o1	-0.304
CCCCC(=O)NC(=S)NNC(=O)CC#N	-0.265
COc1ccc(CCn2c(N)c(S(=O)(=O)c3cccs3)c3nc4ccccc4nc32)cc1OC	-0.349
Cc1ccc(C)c(N2C(=O)CN=C2Nc2ccccc2Cl)c1	-0.307
Oc1cnc2ccccc2c1CN1CCOCC1	-0.0791
CN(C(=O)c1ccccn1)c1nnc(-c2ccncc2)s1	-0.931
Clc1ncnc2scc(C3COc4ccccc4O3)c12 (configuration not stated)	-0.228
CNC(=O)CCCc1nc(-c2ccccc2Cl)no1	0.0193
Cn1cccc1CNC1CCCC1	-1.43
Cn1ccc(C(=O)N2CCCc3ccccc32)n1	-0.0997
COc1ccc(CCN2C(=O)C(Oc3ccccc3)C2c2ccc3c(c2)OCO3)cc1 (configuration not stated)	-0.146
O=C(COc1ccc(Br)cc1CO)Nc1ccccc1	-0.336
N#Cc1c[nH]n2c(=O)c3c(nc12)CCCC3	-0.482
O=c1cc(CSc2nnc(-c3ccccc3)o2)c2ccccc2[nH]1	0.487

Structure (SMILES)	z-score
CCn1cc(C2=NC(C)CO2)c2ccccc21 (configuration not stated)	-0.418
Cc1ccc(S(=O)(=O)N(C)/C(=N/S(=O)(=O)c2ccccc2)c2ccccc2)cc1	-0.162
Cc1ccc(C)c(OCC(=O)N/N=C/c2c(C)nn(-c3ccccc3)c2Cl)c1	2.98
COc1ccc(/C=C/C(=O)c2sc(-c3ccccc3)nc2C)cc1	0.276
CN(C)C(=O)c1snnc1-c1ccccc1	-0.386
CN(C)C(=O)c1ccc(Oc2ccc(C(=O)N(C)C)cc2)cc1	2.6
Cc1ccc(CSc2ccc(-c3ccco3)nn2)cc1	0.361
N=c1c(C(=O)NCc2ccco2)cc2c(=O)n3ccccc3nc2n1CCc1ccccc1	4.11 (active)
CC(C)n1c2ccccc2c2cc([N+](=O)[O-])ccc21	-0.11
C=CCc1ccc(OCC(O)COCC)c(OC)c1 (configuration not stated)	-0.12
O=C(/C=C(\O)c1ccc(Cl)cc1)C(=O)NNC(=O)C(O)(c1ccccc1)c1ccccc1	-0.125
CC1CCc2c(sc(NC(=O)CSc3ncnc4c3cnn4-c3ccccc3Cl)c2C#N)C1 (configuration not stated)	-0.899
C/C(=N\NC(=S)NCCc1ccccc1)c1cccs1	3.65 (active)
COc1ccc(-c2nnc(SCC(=O)N3CCCC3)o2)cc1OC	0.322
CCCN(CCC)S(=O)(=O)c1ccc(C(=O)Nc2nnc(-c3cccc(OC)c3)o2)cc1	3.65 (active)
Clc1cccc(Cl)c1CSc1nnc2ccccn12	0.157
COc1cccc(N/C=C(\C#N)c2ccc(OCCCF)cc2)c1	0.135
CC1(Br)C2CCCC1C2S(=O)(=O)c1ccccc1 (configuration not stated)	-0.376
O=C(Cc1ccccc1)Nc1nc(=O)c2ccccc2s1	5.11 (active)
Cc1ccc(N2C(=O)c3n[nH]c(C)c3C2c2ccccn2)cc1 (configuration not stated)	-0.326
CN=C1SC(CC(=O)Nc2sc(C)c(C)c2C(=O)OC)C(=O)N1C (configuration not stated)	-0.51
O=C(NCC1CCCO1)c1c(O)c2c([nH]c1=O)CCCC2 (configuration not stated)	2.44

Structure (SMILES)	z-score
CCOCc1c(C(=O)OCC(=O)Nc2ccc(C)c(S(=O)(=O)N(C)C)c2)oc2ccccc12	9.51 (active)
Cc1[nH]n(-c2ccccc2)c(=O)c1N=Nc1cccc(S(=O)(=O)N2CCOCC2)c1	0.327
Cc1nn(Cc2ccc(Cl)cc2Cl)c(Cl)c1/C=N/NC(=O)CNc1cccc(C(F)(F)F)c1	-0.087
Cc1ccc(NC(=O)COC(=O)c2ccccc2Nc2ccccc2)cc1	-0.179
Cc1ccccc1NC(=S)NC(=O)c1cncc(Br)c1	6.92 (active)
CC(=O)/C(=N\Nc1ccc(Cl)cc1Cl)Sc1cccc2cccnc12	2.29
CCOc1ccc(N2C(=O)/C(=C/c3cccs3)N(CC(=O)OC)C2=S)cc1	-0.17
CCOC(=O)CN1C(=O)C2(OCCCO2)c2ccccc21	-0.0349
CCOc1cc2[nH]c(=S)n(CCCN(CC)CC)c(=O)c2cc1OCC	-0.475
CCOC(=O)c1cc2c(ccn2C)n1CC(=O)N(Cc1ccccc1)c1ccc(F)cc1	1.2
COc1cc(NC(=O)c2cc(OC)c(OC)c(OC)c2)c(OC)cc1NC(=O)CN1CCCCC1	-2.33
CSc1cccc(NC(=O)CN(c2ccccc2)S(=O)(=O)N(C)C)c1	3.6 (active)
CCN(CCO)c1ncnc2c1sc1nc(C(C)C)c3c(c12)CC(C)(C)OC3	-0.241
O=C(NNC(=S)NC1CCCCC1)c1sc2ccccc2c1Cl	-0.163
CCOc1cc(/C=N/NC(=O)CNc2cccc(C)c2)ccc1OC(=O)c1ccccc1	5.52 (active)
Nc1cc(=O)nc(SCC(=O)N(C2CCCCC2)C2CCCCC2)n1-c1ccccc1	-0.245
Cc1ccccc1CN1CCN(CC(=O)NCc2ccccc2)C1=O	0.0216
O=C(c1ccc(Cl)cc1)c1cnc2ccccn12	-0.0464
Cc1ccc2c(Cn3cc(C(F)(F)F)cc(Cl)c3=O)cc(=O)oc2c1	-0.249
CCOC(=O)c1c(NC(=O)c2cccs2)sc(CC)c1-c1cccs1	-0.275
Cc1ccc(NC(=O)c2ccc(OC(=O)COc3ccc(Cl)cc3C)cc2)cc1	-0.069
O/N=C1\CCc2cc(Cl)ccc21	0.365

Structure (SMILES)	z-score
CCCOc1c(Br)cc(/C=N/O)cc1OC	-0.858
COC(=O)Nc1ccc(S(=O)(=O)Nc2ccccc2F)cc1	0.00713
OCCN(Cc1ccccc1)CC1CCCCC1	0.614
Cn1nnc(NC(=O)COc2ccc(C3CCCCC3)cc2)n1	0.85
CCc1nnc(NC(=O)CCc2ccc(C)o2)s1	0.332
CC(C)(C)c1ccccc1OCCCCN1CCCC1	2.06
N#Cc1c(N2CCN(C(=O)c3ccco3)CC2)nc(-c2ccccc2)c2c1CCCC2	-0.665
CN(C1CCS(=O)(=O)C1)S(=O)(=O)c1ccc(C2CCCCC2)cc1 (configuration not stated)	0.314
O=C(Nc1ccc2oc(-c3ccncc3)nc2c1)c1c(F)c(F)c(F)c(F)c1F	3.39 (active)
CCS(=O)(=O)NCCc1csc(-c2ccccc2)n1	-0.276
O=C(OC1CCN(c2ncc(C(F)(F)F)cc2Cl)CC1)c1ccc(Cl)cc1	-0.0974
Cn1c(C(=O)NCCCN2CCCC2=O)cc2c(=O)n(C)c3ccccc3c21	-0.963
CCOc1ccc(NC(=S)N(CCCN2CCOCC2)Cc2cn(C)c3ccccc23)cc1	-0.232
CCCCn1c(=O)c(C(=O)c2ccccc2)nc2ccccc21	-0.617
Cc1cccc(OCCSc2nc3c([nH]2)c(=N)ncn3Cc2ccccc2)c1	-0.0916
C=CCn1c(Cc2csc(N)n2)nnc1SCC(=O)Nc1ccc(C(=O)OCC)cc1	-2.2
Cc1cc(N2CCOCC2)nc2ccc(NC(=O)CCC(=O)N3CCCCC3)cc12	-0.00221
Cc1ccnc(NC(=S)NC(=O)/C=C/c2ccco2)c1	3.2 (active)
CCN(c1ccccc1)S(=O)(=O)c1cc(C(=O)Nc2ccc(F)c(F)c2)ccc1F	-0.178
CCn1c(=NC(=O)CSC(C)=O)sc2cc(OC)ccc21	0.477
COC(=O)c1ccc(CSc2ccc3nnc(-c4cccc(F)c4)n3n2)o1	-0.901
Cc1cc(C)nc(NS(=O)(=O)c2ccc(NC(=O)CN3C(=O)c4ccccc4C3=O)cc2)n1	0.113

Structure (SMILES)	z-score
O=C(O)C1CCCCN1S(=O)(=O)c1ccc2ccccc2c1 (configuration not stated)	-0.217
CCC1(C)C(Nc2c(C)cccc2C)=NC(=S)N1c1ccc(NC(C)=O)cc1 (configuration not stated)	-0.38
COc1ccsc1C(=O)N1CCN(Cc2ccc3c(c2)OCO3)CC1	-0.0804
CCn1ncc(Cl)c1C(=O)Nc1ccncc1	-0.171
Cc1cccc(-n2c(O)c(/C=N/NC(=O)c3ccccc3Cl)c3ccccc3c2=O)n1	5.65 (active)
Cn1nc(CC(=O)Nc2cccc3ncccc23)c2ccccc2c1=O	2.01
Cc1nc(N2CCOCC2)c(C#N)c2c1COC(C)(C)C2	-0.387
CSCCC(NS(=O)(=O)c1ccc2c(c1)oc(=O)n2C)C(=O)NC1CCCc2ccccc21 (configuration not stated)	0.148
c1ccc(Cc2nnc(-c3ccccc3)o2)cc1	10.4 (active)
N=c1n(CCN2CCCCC2)c2ccccc2n1CC(O)c1cccc(Br)c1 (configuration not stated)	0.566
S=C1Nc2ccccc2Sc2ccc(Cl)cc21	4.1 (active)
O=C(NCCC1=CCCCC1)C(=O)NCc1ccccc1	-0.143
COC(=O)c1ccccc1NC(=O)C1CC(=O)N(c2ccc(F)cc2)C1 (configuration not stated)	2.15
COC(=O)N/N=C/c1ccc(OCCSc2ccc(Cl)cc2)c(OC)c1	0.427
Cc1nc2cc(Nc3nnc(-c4ccccc4)c4ccccc34)ccc2n1C	-0.174
CCNC(=S)NNC(=O)c1ccccc1Cl	-0.211
COc1ccccc1C(c1nnnn1CCc1ccccc1)N1CCN(c2ccccc2)CC1 (configuration not stated)	-0.00308
CC1CCCCN1CCCn1c(=S)[nH]c2ccccc2c1=O (configuration not stated)	3.46 (active)
COc1cc(/C=C2\SC(c3ccc(C)cc3)=NC2=O)ccc1O	-0.769
